C diff HTS: inhibitors of Clostridium difficile growth | Clostridium difficile clinical isolate growth, OD600, 24 h; stronger effect = lower value | AID 1259249 | growth activity, negative = inhibition, % at 16 µg/mL (by protocol) | actives 0.25% (n = 86,000);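 active = mean growth activity at or below -80% and every replicate also at or below -80%; inconclusive = mean at or below -80% but some replicate above -80%; inactive = mean growth activity above -80%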;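 also: 0% = DMSO wells and -100% = levofloxacin 16 µg/mL wells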
Pf Dd2 growth: blocks growth of Plasmodium falciparum Dd2 parasites; P. falciparum Dd2 growth, SYBR Green, 72 h; stronger effect = lower value; activity change, % at 10 µM; actives 2.3% (n = 94,000); in the data active = activity change below about -80%; inconclusive = no clear call, values can overlap the other calls
The depositor's hits bear a star; u = inconclusive; x = no result shown; ! = not active in a repeat. A selection: hits, their analogues and other compounds. The true share with any hit is near 2.3%.

SMILES	C diff HTS	Pf Dd2 growth
CCCN1C[C@H](C)[C@H](OC)CN(C)C(=O)c2ccc(NC(=O)c3cccc(F)c3)cc2OC[C@H]1C	x	-35
COc1ccc2c3c(n(C)c2c1)[C@H](CO)N(C(=O)Cc1ccccc1)CC31CN(C(=O)Cc2ccccc2)C1	9	-83*
C[C@H]1CN([C@@H](C)CO)S(=O)(=O)c2ccc(C#Cc3cccnc3)cc2O[C@H]1CN(C)CC1CC1	x	-73
Cc1ccccc1S(=O)(=O)N1[C@H](CO)[C@@H](c2ccc(C#CC3CC3)cc2)[C@@H]1C#N	5	-87*
COc1ccc(NC(=O)Nc2ccc3c(c2)C(=O)N([C@H](C)CO)C[C@H](C)[C@H](CN(C)S(=O)(=O)c2ccc(C)cc2)OCCCC[C@@H](C)O3)cc1	x	-88*
O=C(Nc1ccccc1)N[C@@H]1CC[C@H](CCNC(=O)c2ccccc2F)O[C@@H]1CO	13	-49
C[C@@H]1CN([C@@H](C)CO)C(=O)Cc2cc(NS(=O)(=O)c3ccc(F)cc3)ccc2O[C@H]1CN(C)Cc1ccc(C(=O)Nc2ccccc2N)cc1	1	-61
C[C@@H]1CN([C@@H](C)CO)C(=O)Cc2cc(NC(=O)C3CC3)ccc2O[C@H]1CN(C)S(=O)(=O)c1ccc(F)cc1	-2	-9
NCC[C@@H]1CC[C@@H](NC(=O)Cc2ccncc2)[C@H](CO)O1	-3	16
COc1ccc(NC(=O)Nc2ccc3c(c2)C(=O)N([C@H](C)CO)C[C@H](C)[C@H](CN(C)Cc2ccc(Cl)c(Cl)c2)OCCCC[C@H](C)O3)cc1	-1	14
CN(C)C(=O)c1ccc(-c2ccc3c(c2)[C@@H]2[C@@H](CCN2C(=O)c2ccccn2)[C@@H](CO)N3)cc1	-13	-37
Cc1noc(C)c1S(=O)(=O)N(C)C[C@H]1Oc2ccc(NC(=O)Cn3cnnn3)cc2CC(=O)N([C@@H](C)CO)C[C@@H]1C	2	18
O=S(=O)(N[C@@H]1CC[C@@H](CCNS(=O)(=O)c2ccccc2Cl)O[C@H]1CO)c1ccccc1	-7	-11
CC(C)NC(=O)Nc1ccc2c(c1)C(=O)N([C@@H](C)CO)C[C@@H](C)[C@H](CN(C)C(=O)Nc1ccc3c(c1)OCO3)O2	-1	17
CCCC#Cc1cnc2c(c1)C(=O)N([C@H](C)CO)C[C@@H](C)[C@@H](CN(C)C(=O)Nc1cccc(F)c1)O2	14	-36
COc1cccc(S(=O)(=O)N(C)C[C@@H]2OCc3ccccc3-c3c(n(C)c4ccccc34)C(=O)N([C@@H](C)CO)C[C@H]2C)c1	-6	-7
C/C=C/c1ccc2c(c1)O[C@H](CN(C)C(C)=O)[C@H](C)CN([C@@H](C)CO)S2(=O)=O	-7	15
COc1ccc2c3c([nH]c2c1)[C@H](CO)N(C(=O)Nc1ccc(F)cc1)CC31CCN(Cc2cc(-c3ccccc3)on2)CC1	4	-87*
C[C@@H]1CN([C@@H](C)CO)C(=O)c2cc(NC(=O)C3CC3)ccc2O[C@H]1CN(C)CC1CCCCC1	x	-89*
CCCN(C)C[C@@H]1OCCCC[C@H](C)Oc2ccc(NC(=O)Nc3ccc(C(F)(F)F)cc3)cc2C(=O)N([C@@H](C)CO)C[C@@H]1C	-105*	-88*
C[C@@H]1CN([C@@H](C)CO)C(=O)c2c(c3ccccc3n2C)-c2ccccc2CO[C@@H]1CN(C)C(=O)[C@H](Cc1ccccc1)N(C)C	10	-33
CC(C)C#Cc1cnc2c(c1)C(=O)N([C@@H](C)CO)C[C@@H](C)[C@@H](CN(C)C(=O)c1ccccc1)O2	-3	-28
COc1ccc(S(=O)(=O)Nc2ccc3c(c2)C(=O)N([C@H](C)CO)C[C@@H](C)[C@H](CN(C)Cc2ccc(C(=O)Nc4ccccc4N)cc2)O3)cc1	-2	-4
C[C@@H]1CN([C@H](C)CO)C(=O)c2cccc(NC(=O)c3ccc(-c4nccs4)cc3)c2O[C@H]1CN(C)Cc1ccc2c(c1)OCO2	-2	-92*
C[C@@H]1CN([C@H](C)CO)C(=O)c2cc(NS(=O)(=O)c3cn(C)cn3)ccc2O[C@H]1CN(C)Cc1ccncc1	-3	2
SMILES	C diff HTS	Pf Dd2 growth
CCNC(=O)C[C@@H]1CC[C@H]2[C@@H](COC[C@H](O)CN2C(=O)Nc2ccc(C(F)(F)F)cc2)O1	67	3
COc1ccc(CN(C)C[C@H]2OCCCC[C@@H](C)Oc3ccc(NC(=O)Nc4cccc5ccccc45)cc3C(=O)N([C@@H](C)CO)C[C@H]2C)cc1	-18	-89*
C[C@H]1CCCCO[C@H](CN(C)S(=O)(=O)c2ccc(Cl)cc2)[C@@H](C)CN([C@@H](C)CO)C(=O)c2cc(NC(=O)C3CCCCC3)ccc2O1	0	-85*
C[C@H](CO)N1C[C@H](C)[C@@H](CN(C)Cc2ccccc2)OCCCC[C@H](C)Oc2ccc(NC(=O)Nc3ccc(C(F)(F)F)cc3)cc2C1=O	20	-39
CCNC(=O)C[C@@H]1CC[C@H]2[C@@H](COC[C@@H](O)CN2C(=O)C2CCCC2)O1	x	4
C[C@@H]1CCCCO[C@H](CN(C)C(=O)Nc2ccc(F)cc2)[C@@H](C)CN([C@H](C)CO)C(=O)c2cc(NS(=O)(=O)c3cccs3)ccc2O1	-4	-18
CO[C@@H]1CN(C)C(=O)c2ccc(NC(=O)Nc3ccccc3)cc2OC[C@H](C)N(C(=O)CC2CC2)C[C@H]1C	x	-2
COc1ccc(CN(C)C[C@H]2OCCCC[C@H](C)Oc3ccc(NS(=O)(=O)c4ccc(OC)cc4)cc3C(=O)N([C@H](C)CO)C[C@@H]2C)cc1	0	-24
C[C@H]1CCCCO[C@H](CN(C)S(=O)(=O)c2ccccc2)[C@@H](C)CN([C@@H](C)CO)C(=O)c2cc(NC(=O)C3CCCCC3)ccc2O1	-7	-84*
C[C@H]1CCCCO[C@@H](CN(C)CC2CCCCC2)[C@@H](C)CN([C@@H](C)CO)C(=O)c2cc(NC(=O)Nc3ccc(F)cc3)ccc2O1	0	-85*
COc1ccccc1CN(C)C[C@@H]1OCc2cn(nn2)CCCC(=O)N([C@H](C)CO)C[C@H]1C	7	-9
O=S(=O)(c1ccccc1)N1C[C@@H]2N[C@H](C1)C2c1ccc(/C=C/c2ccccc2)cc1 (stereo partly specified)	-96*!	-37
Cc1ccc(S(=O)(=O)N(C)C[C@H]2OCCCC[C@H](C)Oc3ccc(NS(=O)(=O)c4ccc(F)cc4)cc3C(=O)N([C@@H](C)CO)C[C@H]2C)cc1	2	-82*
CN1CCN(C(=O)C[C@@H]2CC[C@@H]3[C@H](COC[C@H](O)CN3S(=O)(=O)c3cccc(F)c3)O2)CC1	9	-7
COc1ccc2c3c(n(C)c2c1)[C@H](CO)NCC31CN(CC2CC2)C1	4	9
C[C@H](CO)N1C[C@H](C)[C@@H](CN(C)C(=O)Nc2ccc3c(c2)OCO3)OCCCC[C@H](C)Oc2ccc(NC(=O)Nc3ccc(C(F)(F)F)cc3)cc2C1=O	8	-57
C[C@@H]1CCCCO[C@H](CN(C)Cc2ccc3c(c2)OCO3)[C@H](C)CN([C@H](C)CO)C(=O)c2cc(NC(=O)Nc3cccc4ccccc34)ccc2O1	22	-84*
COc1ccc(NC(=O)Nc2ccc3c(c2)C(=O)N([C@H](C)CO)C[C@H](C)[C@@H](CN(C)Cc2ccc(C(F)(F)F)cc2)OCCCC[C@H](C)O3)cc1	6	-1
